# Test results published in ChEMBL document CHEMBL3988442, “University of Dundee, Small-Polar-MMV Screening Library” (2021).
# The whole screen tested about 85,000 compounds, of which about 440 (0.52%) showed an effect of 50% or more. This is one part of a sample in which strong results are shown more often than they occur.
# Experiment: In vitro enzyme assay to detect hydrolysis of chlorophenol red-beta-D-[…] directly proportional to the number of Toxoplasma stably expressing beta-galactosidase
# Format: functional, organism-based, Toxoplasma gondii
# Set-up: scale not given: in the data most compounds retested in dose-response had high values
SMILES,Percent Effect (10 µM) [%],Percent Effect (50 µM) [%]
CCN(CC(C)(C)O)C(=O)c1nccc2ccccc12,–,-2.694
NCc1cccc(CN2CCCC2)c1,–,60.68
COCC(=O)N1CCN(CCC(C)C)CC1,–,7.319
CNCC(=O)Nc1ccccc1OC,–,7.8
Cn1cc([C@@H]2OCCC[C@H]2CN)cn1,–,1.285
O=C(COc1ccc2c(c1)CCC2)NCc1ccco1,52.59,–
CSc1ccc(CN2C[C@@H]3CC[C@@](O)(c4ccc(C)cn4)[C@@H]3C2)cc1,14.14,–
C[S+]([O-])c1nncn1Cc1cccc2cccnc12 (centres undefined),–,-6.749
Cc1noc(C)c1C(=O)N(C)C1CCS(=O)(=O)C1 (centres undefined),–,-15.63
NC(=O)Cn1cc(NC(=O)N2CCCC(O)C2)cn1 (centres undefined),-5.248,–
CC(CCN)CCO (centres undefined),–,29.53
O=C(c1ccc2c(c1)OCCCO2)N1CCCC(n2ccnc2)C1 (centres undefined),-11.97,–
CC(C)NC(=O)C1CN(C(=O)Cc2ccccc2)CC12CCOCC2 (centres undefined),0.09588,–
COc1ccccc1CNC(=O)C1=NN(c2ccc(C)cc2)C(=O)CN1,57.58,–
Cc1cs/c(=N/C(=O)c2csc(NCC(C)C)n2)[nH]1,19.16,–
CCN1CCCN(c2ccccn2)CC1,–,3.404
Cc1ncc(CN(C)CCO)c2cc(C(=O)c3ccc(Br)cc3)oc12.Cl,15.47,–
NCCNC(=O)c1ccc(-c2ccc(Cl)cc2)s1,–,89.1
Cc1ccccc1NC(=O)CCN1CCN(C)CC1,–,-26.18
CC(C)(C)c1cn2c(n1)C(CNCc1cnn3ccccc13)CCC2 (centres undefined),84.08,–
COCCNc1cc(C)nn2cnnc12,70.24,–
Cl.NC1CCc2nc(-c3ccncc3)nc(Nc3cccc(F)c3)c2C1 (centres undefined),92.97,–
Cc1nn(C)c2c(N3CCCC3)nc(C3CC3)nc12,10.42,–
CCCn1ncc(-c2ccnc(NC3CCSC3)n2)c1C (centres undefined),16.2,–

SMILES,Percent Effect (10 µM) [%],Percent Effect (50 µM) [%]
NC(=O)[C@@H]1Cc2ccccc2CO1,–,9.404
Cc1cc(F)cc(S(=O)(=O)NCCN)c1,–,-4.306
COCCCOC1CN(C(=O)c2cc(F)ccc2C)C1,–,0.2477
CCNc1ncc2c(n1)CN(c1ccc(CC)cc1)C2=O,62.15,–
O=C(CSc1nnc[nH]1)NCc1ccc(Br)c(F)c1,–,-12.01
N#CC1CCCN(C(=O)c2cnc3ccccc3c2)C1 (centres undefined),–,-3.341
Cc1cc(C)n(CC2CCCN2CCS(C)(=O)=O)n1 (centres undefined),-2.075,–
CCCn1ccnc1CNC(=O)CCNS(C)(=O)=O,–,-5.274
Cc1cc(=O)[nH]c(-n2nc(C3CC3)cc2N)n1,28.72,–
Cc1ccc(N)c(C)n1,–,4.322
COc1ccc(OCCc2nnc(NC(C)=O)s2)cc1,-4.781,–
Cc1cn2c(n1)C(CNCc1cccc3c1OCO3)CCC2 (centres undefined),1.818,–
C1CC(OC2CCOC2)CCN1 (centres undefined),–,3.071
COCCOCC(=O)Nc1ccnn1-c1ccc(Cl)cc1,0.922,–
CO[C@H]1[C@@H]2CC[C@H]1CN(c1nc(C)nc3sccc13)C2,8.834,–
CN(C)S(=O)(=O)NCC(O)c1cccc(C(F)(F)F)c1 (centres undefined),–,2.973
CS(=O)(=O)CCn1ccnc1-c1ccc(Cl)s1,–,-2.415
O=C(COc1ccccc1)NCCn1ccnc1,–,-5.476
COC1CCN(C(=O)c2cccc(F)c2C)C1 (centres undefined),–,32.95
CCc1nc(NCC(=O)N2CCOCC2)c2c(n1)c(C)nn2CC,-2.271,–
COc1ccc(F)c(CN(CCCn2ccnc2)Cc2ccc(C)s2)c1.O=C(O)CC(O)(CC(=O)O)C(=O)O,53.53,–
CCc1nc(C2CCCN2CC(=O)Nc2nncs2)no1 (centres undefined),2.118,–
O=C(NCC1CCCO1)c1nc2c(s1)CCCN2Cc1ccccc1 (centres undefined),-17.89,–
CCOc1ccccc1C(=O)N1CCC(N)CC1,–,9.165

SMILES,Percent Effect (10 µM) [%],Percent Effect (50 µM) [%]
Cc1cc(C)c(C(=O)NC2CCCc3nc(N(C)C)ncc32)cc1C (centres undefined),19.3,–
CN(Cc1ccc(F)c(F)c1)C(=O)C1CCOCC1,–,0.4539
COCc1nc(CCN)no1,–,-5.41
Oc1cccc(-c2cc(C3CCN(Cc4cncnc4)C3)ccn2)c1 (centres undefined),0.5564,–
CC(NC(=O)c1ccc(Cl)cc1)c1nnc(SCC(N)=O)n1C (centres undefined),10.17,–
Clc1ccccc1C1(c2ccnc(C3CCCC3)n2)CCNCC1,92.51,–
CCn1nc(C)c2nc(C)nc(NCCCn3cccn3)c21,20.67,–
CCn1cc(C(=O)NCc2ccc(CNC)cc2)cn1,–,-1.69
Cc1nc(-n2nc(C3CC3)cc2NC(=O)C(C)C)[nH]c(=O)c1C,79.17,–
CN(C1CCCCC1)S(=O)(=O)NC1CCCCNC1=O (centres undefined),–,-10.23
Cc1nn(C)c2c(NCc3cccnc3)nc(C(C)C)nc12,25.8,–
CCNC(=O)c1cc2ccccc2n1C,–,-19.31
CCN1CC2(CC1=O)CN(Cc1ccco1)CCN(C(=O)C(C)C)C2.O=C(O)C(F)(F)F (centres undefined),-13.42,–
COc1cc2cc(C(=O)NCC(=O)O)n(C)c2c(OC)c1OC,74.68,–
O=C1CCCCN1Cn1cnc2c(Br)cccc2c1=O,–,-5.958
N#CCc1ccc(CO)cc1,–,-0.5268
N#Cc1ccnc(SCc2ccncc2)c1,–,30.75
CN1CCCN(C(=O)c2ccc(C#N)cc2)CC1,–,-7.834
CCC(C)N(C)CCC(=O)Nc1ccc(C(N)=O)cc1 (centres undefined),–,-26.89
CN(C)CC1CN(Cc2nc(-c3ccccn3)no2)CCO1 (centres undefined),86.82,–
c1cc(-c2nnc3sc(CCN4CCCC4)nn23)ccn1,-1.928,–
CCn1c(Nc2ccccc2OC)nc2c(C)nn(C)c2c1=O,-60.37,–
NC(=O)C(Cc1ccccc1)NS(=O)(=O)Cc1ccccc1Cl (centres undefined),50.03,–
Cc1ccc(F)cc1NC(=O)C(C)Nc1cnn(C)c1 (centres undefined),–,17.75

SMILES,Percent Effect (10 µM) [%],Percent Effect (50 µM) [%]
CNC(=O)c1cccc(NC(C)C(=O)NCC(C)C)c1 (centres undefined),–,-5.14
Cc1occc1-c1nc(-c2cccc(CN3CCOCC3)c2)no1,55.09,–
OCCNCCNCc1ccc(-c2ccccc2Cl)o1,–,33.01
COc1c(C)cnc(CN(C)C2CCN(C3CCOCC3)CC2)c1C,16.07,–
CCOC(=O)N1CCN(C(=O)c2ccco2)CC1,–,9.256
C1CC(c2noc(C3CC3)n2)CN(CCOCC2CC2)C1 (centres undefined),10.99,–
CN1C(=O)c2cccn2CC1CNC(=O)c1ccco1 (centres undefined),–,46.69
CCN(Cc1ccncc1)c1cc(C2CCCNC2)nc(C)n1 (centres undefined),14.41,–
Cc1cccc(OCCCN2CCC(N(C)Cc3noc(C)n3)C2)c1 (centres undefined),19.53,–
CCn1nc(C)c2nc(C(C)C)nc(NCc3ccccn3)c21,23.92,–
Nc1nc(N)nc(CN2CCCC2c2cccs2)n1 (centres undefined),–,61.8
Oc1cc(C2CCCN(Cc3cccs3)C2)nc(-c2ccccn2)n1 (centres undefined),33.79,–
CC(C)OCc1nc(C(C)N)no1 (centres undefined),–,-1.581
NCC1(NS(=O)(=O)c2cccc3nonc23)CCCC1,–,-3.738
CN1CCCC1CCSCC(=O)Nc1ccccn1 (centres undefined),–,5.261
O=C1CNC2(CCCCC2)C(=O)N1,–,-1.267
CN(C)C(=O)c1ccc2ncnc(N3CCCC3)c2c1,–,-3.186
Cc1nnc2n1CCC(NC(=O)c1cnccn1)CC2 (centres undefined),–,2.489
CNCCCOC(C)C,–,-2.494
CCC(=O)N1CCN(c2ncnc3c(C)nn(C)c23)CC1,7.071,–
OC1(Cc2ccccn2)CCNCC1,–,-0.4203
O=C(c1ccc(F)cc1)C(O)O,–,0.6979
CCn1c(SCC(N)=O)nnc1C(C)NC(=O)c1ccc(Cl)cc1 (centres undefined),74.14,–
CCn1nc2c(cc1=O)CN(c1ncnc3sccc13)CC2,58.75,–

SMILES,Percent Effect (10 µM) [%],Percent Effect (50 µM) [%]
O=C(NCCN1CCOCC1)c1cc(-c2ccc(Cl)s2)[nH]n1,52.66,–
COc1ccc(F)c(-c2cc(NCCO)nc(N)n2)c1,0.663,–
Fc1ccc(CN2CCCC2Cn2cccn2)c2ncccc12 (centres undefined),4.2,–
Cc1ccc(Br)c(NCC(=O)N2CCOCC2)c1,–,6.776
CNc1ncc(C(=O)N2CCCC(Cc3ccccc3OC)C2)s1 (centres undefined),65.23,–
Cc1scc(-c2nnc(SCC(N)=O)n2C)c1C,–,-29.64
CC(=O)NC1CCNC1 (centres undefined),–,26.97
COc1ccccc1SC(C)C(=O)N1CCNC1=O (centres undefined),–,15.55
Cc1cc(CN2CCC3(CC2)COC(COc2ccccn2)C3)no1 (centres undefined),96.36,–
CCS(=O)(=O)Cc1nnnn1-c1ccccc1,-0.7088,–
N#CCCN(CCC#N)Cc1ccc(Br)c2cccnc12,11.15,–
CCOCCCNc1cc(C)nn2cnnc12,66.33,–
Cc1ccc(-c2cccc(N3CCC(NC4CCOCC4)CC3)c2)cc1,36.9,–
CCS(=O)(=O)N1CCN(C(=O)c2cnc3[nH]nc(C)c3c2)CC1,-8.634,–
COc1ccc(Cl)cc1C(=O)NCc1cnn(C)c1C,-4.944,–
Cc1[nH]ncc1C(=O)NCCCSCC(C)C,–,11.62
Cc1ncc(CN2CCOC(c3ccc(-c4cnn(C)c4)cn3)C2)s1 (centres undefined),-14.87,–
CNC1CCN(Cc2ncc(C)c(OC)c2C)CC1,–,36.04
Cc1cc(C(=O)NCc2ccco2)nn1C,56.09,–
CC(C)n1cc(S(=O)(=O)N2CCSCC2)cn1,32.53,–
Cn1ccc(C(=O)N2CCOc3ccccc32)cc1=O,–,-11.87
NC(=O)C1CCN(CC(=O)Nc2ccc(F)cc2)CC1,–,-2.359
Cc1cc(F)ccc1S(=O)(=O)N1C[C@H](C2CC2)[C@@H](N)C1,–,8.476
